Results from the supplement of paper PMC4466140.

Experiments:
Experiment in all cases: SPOT peptide array binding signal intensity (averaged, normalized) (arbitrary units (background-subtracted, floor 0; scale differs between SH3 domains)); higher = stronger binding of the SH3 domain to the peptide
AgAbp1 = biological target: AgAbp1
Outline: (§1)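 Four yeast species supplied the SH3 domains, which were expressed as GST fusions in E. coli BL21(DE3) and purified on glutathione Sepharose. Incubation with cellulose membranes carrying synthetic 15-mer peptides, cysteines exchanged for serines, ran overnight at 4°C at 10 μg/ml in TBS-based blocking buffer. Binding signal is reported as normalized, background-subtracted spot intensity averaged over replicates, in arbitrary units not shared between domains.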

AgBbc1 = biological target: AgBbc1
Outline: as §1

AgBem1-D1 = biological target: AgBem1-D1
Outline: as §1

AgBzz1-D1 = biological target: AgBzz1-D1
Outline: as §1

AgBzz1-D2 = biological target: AgBzz1-D2
Outline: as §1

AgCyk3 = biological target: AgCyk3
Outline: as §1

AgFus1 = biological target: AgFus1
Outline: as §1

AgHof1 = biological target: AgHof1
Outline: as §1

AgHse1 = biological target: AgHse1
Outline: as §1

AgLsb1 = biological target: AgLsb1
Outline: as §1

AgLsb4 = biological target: AgLsb4
Outline: as §1

AgMyo5 = biological target: AgMyo5
Outline: as §1

AgNbp2 = biological target: AgNbp2
Outline: as §1

AgRvs167 = biological target: AgRvs167
Outline: as §1

AgSho1 = biological target: AgSho1
Outline: as §1

AgSla1-D1-D2 = biological target: AgSla1-D1-D2
Outline: as §1

AgSla1-D3 = biological target: AgSla1-D3
Outline: as §1

CaAbp1-D1 = biological target: CaAbp1-D1
Outline: as §1

CaAbp1-D2 = biological target: CaAbp1-D2
Outline: as §1

CaBbc1 = biological target: CaBbc1
Outline: as §1

CaBem1-D1 = biological target: CaBem1-D1
Outline: as §1

CaBzz1-D1 = biological target: CaBzz1-D1
Outline: as §1

CaBzz1-D2 = biological target: CaBzz1-D2
Outline: as §1

CaCyk3 = biological target: CaCyk3
Outline: as §1

CaFus1 = biological target: CaFus1
Outline: as §1

CaHof1 = biological target: CaHof1
Outline: as §1

CaHse1 = biological target: CaHse1
Outline: as §1

CaLsb1 = biological target: CaLsb1
Outline: as §1

CaLsb4 = biological target: CaLsb4
Outline: as §1

CaMyo5 = biological target: CaMyo5
Outline: as §1

CaNbp2 = biological target: CaNbp2
Outline: as §1

CaRvs167 = biological target: CaRvs167
Outline: as §1

CaRvs167-3 = biological target: CaRvs167-3
Outline: as §1

CaSho1 = biological target: CaSho1
Outline: as §1

CaSla1-D1-D2 = biological target: CaSla1-D1-D2
Outline: as §1

CaSla1-D3 = biological target: CaSla1-D3
Outline: as §1

ScAbp1 = biological target: ScAbp1
Outline: as §1

ScBbc1 = biological target: ScBbc1
Outline: as §1

ScBem1-D1 = biological target: ScBem1-D1
Outline: as §1

ScBzz1-D1 = biological target: ScBzz1-D1
Outline: as §1

ScBzz1-D2 = biological target: ScBzz1-D2
Outline: as §1

ScCyk3 = biological target: ScCyk3
Outline: as §1

ScFus1 = biological target: ScFus1
Outline: as §1

ScHof1 = biological target: ScHof1
Outline: as §1

ScHse1 = biological target: ScHse1
Outline: as §1

ScLsb1 = biological target: ScLsb1
Outline: as §1

ScLsb2 = biological target: ScLsb2
Outline: as §1

ScLsb3 = biological target: ScLsb3
Outline: as §1

ScLsb4 = biological target: ScLsb4
Outline: as §1

ScMyo3 = biological target: ScMyo3
Outline: as §1

ScMyo5 = biological target: ScMyo5
Outline: as §1

ScNbp2 = biological target: ScNbp2
Outline: as §1

ScPex13 = biological target: ScPex13
Outline: as §1

ScRvs167 = biological target: ScRvs167
Outline: as §1

ScSho1 = biological target: ScSho1
Outline: as §1

ScSla1-D1-D2 = biological target: ScSla1-D1-D2
Outline: as §1

ScSla1-D3 = biological target: ScSla1-D3
Outline: as §1

SpAbp1-D1 = biological target: SpAbp1-D1
Outline: as §1

SpBbc1 = biological target: SpBbc1
Outline: as §1

SpBzz1-D1 = biological target: SpBzz1-D1
Outline: as §1

SpBzz1-D2 = biological target: SpBzz1-D2
Outline: as §1

SpCyk3 = biological target: SpCyk3
Outline: as §1

SpHof1 = biological target: SpHof1
Outline: as §1

SpHof1-2 = biological target: SpHof1-2
Outline: as §1

SpHof1-3 = biological target: SpHof1-3
Outline: as §1

SpHse1 = biological target: SpHse1
Outline: as §1

SpLsb1 = biological target: SpLsb1
Outline: as §1

SpLsb4 = biological target: SpLsb4
Outline: as §1

SpMyo1 = biological target: SpMyo1
Outline: as §1

SpNbp2 = biological target: SpNbp2
Outline: as §1

SpPex13 = biological target: SpPex13
Outline: as §1

SpRvs167 = biological target: SpRvs167
Outline: as §1

SpSla1-D1-D2 = biological target: SpSla1-D1-D2
Outline: as §1

SpSla1-D3 = biological target: SpSla1-D3
Outline: as §1

B1: unnamed (peptide)
chain: AVPPPPPPPPLPESL
SPOT peptide array binding signal intensity (AgAbp1): 8.5
SPOT peptide array binding signal intensity (AgBbc1): 0.5
SPOT peptide array binding signal intensity (AgBem1-D1): ≤ 0
SPOT peptide array binding signal intensity (AgBzz1-D1): 1
SPOT peptide array binding signal intensity (AgBzz1-D2): 5.5
SPOT peptide array binding signal intensity (AgCyk3): ≤ 0
SPOT peptide array binding signal intensity (AgFus1): 2
SPOT peptide array binding signal intensity (AgHof1): 182
SPOT peptide array binding signal intensity (AgHse1): 26
SPOT peptide array binding signal intensity (AgLsb1): 0.5
SPOT peptide array binding signal intensity (AgLsb4): 3
SPOT peptide array binding signal intensity (AgMyo5): 188
SPOT peptide array binding signal intensity (AgNbp2): 18
SPOT peptide array binding signal intensity (AgRvs167): 0.667
SPOT peptide array binding signal intensity (AgSho1): 1
SPOT peptide array binding signal intensity (AgSla1-D1-D2): ≤ 0
SPOT peptide array binding signal intensity (AgSla1-D3): 2
SPOT peptide array binding signal intensity (CaAbp1-D1): 1
SPOT peptide array binding signal intensity (CaAbp1-D2): 1
SPOT peptide array binding signal intensity (CaBbc1): ≤ 0
SPOT peptide array binding signal intensity (CaBem1-D1): 1
SPOT peptide array binding signal intensity (CaBzz1-D1): 951
SPOT peptide array binding signal intensity (CaBzz1-D2): 158
SPOT peptide array binding signal intensity (CaCyk3): ≤ 0
SPOT peptide array binding signal intensity (CaFus1): 2
SPOT peptide array binding signal intensity (CaHof1): 0.5
SPOT peptide array binding signal intensity (CaHse1): 4.75
SPOT peptide array binding signal intensity (CaLsb1): 0.5
SPOT peptide array binding signal intensity (CaLsb4): ≤ 0
SPOT peptide array binding signal intensity (CaMyo5): 29
SPOT peptide array binding signal intensity (CaNbp2): 23.5
SPOT peptide array binding signal intensity (CaRvs167): 3.67
SPOT peptide array binding signal intensity (CaRvs167-3): 1.5
SPOT peptide array binding signal intensity (CaSho1): 4.5
SPOT peptide array binding signal intensity (CaSla1-D1-D2): ≤ 0
SPOT peptide array binding signal intensity (CaSla1-D3): ≤ 0
SPOT peptide array binding signal intensity (ScAbp1): ≤ 0
SPOT peptide array binding signal intensity (ScBbc1): ≤ 0
SPOT peptide array binding signal intensity (ScBem1-D1): ≤ 0
SPOT peptide array binding signal intensity (ScBzz1-D1): 13
SPOT peptide array binding signal intensity (ScBzz1-D2): ≤ 0
SPOT peptide array binding signal intensity (ScCyk3): 1
SPOT peptide array binding signal intensity (ScFus1): ≤ 0
SPOT peptide array binding signal intensity (ScHof1): 13.5
SPOT peptide array binding signal intensity (ScHse1): 34
SPOT peptide array binding signal intensity (ScLsb1): ≤ 0
SPOT peptide array binding signal intensity (ScLsb2): ≤ 0
SPOT peptide array binding signal intensity (ScLsb3): ≤ 0
SPOT peptide array binding signal intensity (ScLsb4): ≤ 0
SPOT peptide array binding signal intensity (ScMyo3): 1190
SPOT peptide array binding signal intensity (ScMyo5): 712
SPOT peptide array binding signal intensity (ScNbp2): 22
SPOT peptide array binding signal intensity (ScPex13): 538
SPOT peptide array binding signal intensity (ScRvs167): 2.33
SPOT peptide array binding signal intensity (ScSho1): ≤ 0
SPOT peptide array binding signal intensity (ScSla1-D1-D2): ≤ 0
SPOT peptide array binding signal intensity (ScSla1-D3): 1.25
SPOT peptide array binding signal intensity (SpAbp1-D1): 6
SPOT peptide array binding signal intensity (SpBbc1): 3
SPOT peptide array binding signal intensity (SpBzz1-D1): 3120
SPOT peptide array binding signal intensity (SpBzz1-D2): 4.25
SPOT peptide array binding signal intensity (SpCyk3): ≤ 0
SPOT peptide array binding signal intensity (SpHof1): ≤ 0
SPOT peptide array binding signal intensity (SpHof1-2): ≤ 0
SPOT peptide array binding signal intensity (SpHof1-3): ≤ 0
SPOT peptide array binding signal intensity (SpHse1): 10.5
SPOT peptide array binding signal intensity (SpLsb1): 4.75
SPOT peptide array binding signal intensity (SpLsb4): 27
SPOT peptide array binding signal intensity (SpMyo1): 980
SPOT peptide array binding signal intensity (SpNbp2): 16
SPOT peptide array binding signal intensity (SpPex13): ≤ 0
SPOT peptide array binding signal intensity (SpRvs167): 64.7
SPOT peptide array binding signal intensity (SpSla1-D1-D2): 1
SPOT peptide array binding signal intensity (SpSla1-D3): ≤ 0
